From PubChem BioAssay
BRCA1 expr up: qHTS Assay to Identify Small Molecule Activators of BRCA1 Expression; MCF7-BRCA1-FFLuc reporter, luminescence, 48 h; response scale: scaled: vehicle 0%, 10 µM genistein 100%; Potency, µM (doses to about 46.1 µM), for inactives: at the highest dose activation, usual class: activators; 380,000 compounds, 1.1% hits; further: nearly all actives have a fitted effect of over 80% in size
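Compounds are tested at multiple concentrations on MCF7 BRCA1-luciferase reporter cells seeded at 2000 per well; after 48 h, a single luminescence end-point is taken and curves fitted to the normalized data.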
GLP-1R agonist: qHTS of GLP-1 Receptor Agonists | HEK293 GLP-1R CRE-luciferase, luminescence, 4-6 h; cells express a hypersensitive GLP-1R form | Potency, µM (titrated, usually from 45.6 µM), inactives show at the highest dose activation, actives largely listed as activators | 380,000 compounds, 0.007% hits | Glucagon-like peptide 1 receptor (Homo sapiens), P43220; further: % of control where 0% means no effect
Target sequence (P43220 whole entry, looked up): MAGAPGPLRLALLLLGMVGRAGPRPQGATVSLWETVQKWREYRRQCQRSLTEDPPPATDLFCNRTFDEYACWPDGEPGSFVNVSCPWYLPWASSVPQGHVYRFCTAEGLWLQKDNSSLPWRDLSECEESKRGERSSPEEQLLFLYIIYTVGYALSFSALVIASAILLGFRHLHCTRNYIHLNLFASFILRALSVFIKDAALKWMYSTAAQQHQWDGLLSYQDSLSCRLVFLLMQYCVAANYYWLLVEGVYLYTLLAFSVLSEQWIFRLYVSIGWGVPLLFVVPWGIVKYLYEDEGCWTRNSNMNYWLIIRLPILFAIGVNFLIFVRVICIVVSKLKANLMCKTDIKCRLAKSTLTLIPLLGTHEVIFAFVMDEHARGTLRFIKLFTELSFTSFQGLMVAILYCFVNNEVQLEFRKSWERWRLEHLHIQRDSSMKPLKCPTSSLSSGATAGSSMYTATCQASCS
HEK293 tox: qHTS of GLP-1 Receptor Inverse Agonists: Cytotox Screen; HEK293 cAMP-luciferase reporter cells, luminescence, 24 h; Potency, µM (series often up to 38.3 µM), without a hit: top-dose activity change, negative = inhibition, most hits filed as inhibitors; 410,000 compounds, 0.13% hits; AID 624418, 2012;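 further: loss of luciferase light is scored as toxicity; on the % scale 0 is the no-effect control and ±100 the full control effect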
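A 23 nL compound transfer followed 12 hours of cell culture at 37 deg C; exposure then lasted 24 hr. Luciferase assay detection reagent was dispensed and plates read for luminescence after a 12 min room-temperature wait.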
GLP1R inv ag: qHTS of GLP-1 Receptor Inverse Agonists (Inhibition Mode). HEK293 GLP-1R CRE-luciferase, luminescence, 24 h; GLP-1R form is constitutively active. Potency, µM (top dose mostly 38.3 µM), without a hit: at the highest dose activity change, negative = inhibition, actives largely listed as inhibitors. 410,000 compounds, 1.6% hits. AID 624417, 2012; further: on the % scale 0 is the no-effect control and ±100 the full control effect; nearly all actives have a fitted effect of over 55% in size
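HEK293 cells stably co-expressing a cAMP-responsive luciferase reporter and constitutively active GLP-1R were seeded, incubated 12 h, then exposed to compounds for 24 h at 37 C. Luminescence was read 12 min after detection reagent; inverse agonists lower signal.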
a7 integrin act: qHTS for Activators of Integrin-Mediated Alleviation for Muscular Dystrophy | alpha7betagal myoblasts, beta-gal FDG fluorescence, 48 h | Potency, µM (doses to about 38.3 µM), without a hit: at the top dose activation, hits mostly activators | 350,000 compounds, 0.064% hits | AID 624291, 2012;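 further: 100% = response of the positive control SU9516; nearly all actives have a fitted effect of over 60% in size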
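Alpha7betagal+/- myoblasts (passage 13) were plated 16-24 hr, then exposed to compounds (1:260 dilution of DMSO stock) for 48 hours at 37C. After MPER lysis, β-galactosidase reporter activity was read as FDG fluorescence (ex 480/em 540) after 30 minutes.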
The depositor's hits bear a star; u = inconclusive; x = no result shown. Most compounds without a hit are left out; they make up all but 2.7% or so of the library. The call rests on the fitted dose curve; in most records, active means well fitted curve in the direction sought with a large enough effect; inconclusive means small, poorly fitted or top-dose-only effect, or another doubt; inactive means no such curve, though single readings can be large; an effect the other way counts as inactive or inconclusive. Potency means the concentration at half of the fitted maximal effect.

SMILES	BRCA1 expr up	GLP-1R agonist	HEK293 tox	GLP1R inv ag	a7 integrin act
CN(C)C(=S)Nc1cccc(C(F)(F)F)c1	3%	3%	7%	-8%	10µM*
COc1ccc(OC)c(CNc2ncc(-c3ccc(Cl)cc3)n2C)c1	11%	5%	-7%	-12%	x
CCC(C(=O)Nc1ccc(C(C)=O)cc1)n1cnc2nc3c(cc2c1=O)CCCC3 (configuration not stated)	x	x	-9%	26%	x
COc1ccc(-c2nc3sc(CCNS(=O)(=O)c4c(C)cc(C)cc4C)c(C)n3n2)cc1	x	x	-1%	u	x
COc1ccc(C=O)cc1OS(=O)(=O)c1ccc(NC(C)=O)cc1	-22%	10%	-15%	18%	-17%
CCOc1ccccc1NC(=O)Cn1c(=O)n(CCC(=O)NCc2ccc3c(c2)OCO3)c(=O)c2ccccc21	x	x	-5%	4%	x
Cc1ccc(S(=O)(=O)c2nc(S(C)(=O)=O)sc2NCc2ccccc2)cc1	x	x	11%	7%	x
CC(=O)c1ccc2oc3ccccc3c(=O)c2c1	7.9µM*	-6%	2%	9%	5%
NC(=O)CSc1ncc2c(n1)-c1ccccc1N(Cc1ccc(Cl)cc1)S2(=O)=O	x	x	1%	-12%	x
Cn1ccnc1SCC(=O)c1cc2ccccc2o1	45%	-5%	-2%	9%	-5%
CN(CCOc1ccc(Cl)cc1)CC(=O)Nc1ccc(OC(F)F)cc1	-10%	-3%	-4%	u	-26%
Cc1ccc(N2CCN(c3nc4ccc(C(=O)c5ccccc5)cc4n4cnnc34)CC2)c(C)c1	x	x	8%	16%	x
CC(=O)C(/C=N/c1cc(-c2ccc(C)cc2)nn1-c1ccccc1)=C(\C)O	4µM*	12%	-5%	0%	19%
Cc1ccc(Nc2ncnc3ccccc23)cc1	5.6µM*	5%	12%	u	10%
Cc1cc(NC(=O)CSc2nc(-c3cccc(F)c3)nc3c2c(=O)n(C)c(=O)n3C)no1	x	x	20%	12%	x
CCOc1ccc(NC(=O)COC(=O)c2ccccc2OCc2ccccc2Br)cc1	0%	x	x	x	x
Oc1c(C(c2ccc(Cl)cc2Cl)N2CCCC2)sc2nc(-c3ccco3)nn12 (configuration not stated)	x	x	-10%	10%	x
COc1ccccc1-c1nc(-c2ccccn2)no1	-48%	-23%	-1%	3.5µM*	14%
COc1ccc(-n2nc3c(N4CCC(C(=O)NCC(C)c5ccccc5)CC4)nnc(C)c3c2C)cc1 (configuration not stated)	-29%	21%	u	10µM*	-59%
Cc1ccc2nc(SCC(=O)Nc3ccc4c(c3)OCCO4)[nH]c2c1	66%	8%	-2%	6%	-9%
CC(C)(C)c1ccc(C(=O)CCC(=O)NCc2ccccc2)cc1	-35%	15%	-20%	7.9µM*	-42%
Cc1nc2ccc(NC(=O)c3ccc(Cl)c(S(=O)(=O)N(C)c4ccccc4)c3)cc2s1	-82%	7%	-1%	1.8µM*	7%
CCOc1cc(/C=C2\C(=O)N(Cc3ccc(C)cc3)C(C)=C2C(=O)OC)ccc1O	-48%	-12%	-25%	u	-11%
CCN(CCCNC(=O)CN1N=C(c2ccc(C)cc2)CCC1=O)c1ccccc1	x	x	3%	-23%	x
CCn1nnc(NC(=S)NC(=O)c2ccc(-c3cccc(Cl)c3)o2)n1	17%	-1%	5µM*	-22%	22%
SMILES	BRCA1 expr up	GLP-1R agonist	HEK293 tox	GLP1R inv ag	a7 integrin act
COc1ccccc1N=Nc1ccc(O)c2ncccc12	-60%	-10%	1.3µM*	u	-9%
Cc1ccc2nc(COc3ccccc3NC(=O)COc3ccccc3Cl)cc(=O)n2c1	x	x	3%	-1%	x
O=C(O)c1ccc2c(c1)C(=O)N(CCc1c[nH]c3ccccc13)C2=O	7.9µM*	-1%	4%	48%	8%
CCN1c2cc(C)ccc2-n2cccc2C12CCN(C(=O)Nc1cc(OC)c(OC)c(OC)c1)CC2	x	x	-6%	11µM*	x
Cc1cccc(N2CCN(C(=O)C3CCCN(S(=O)(=O)c4c(C)noc4C)C3)CC2)c1C (configuration not stated)	-29%	-4%	-9%	7.9µM*	-7%
CCc1cc(C(=O)OC)c(NC(=O)c2ccoc2C)s1	-29%	15%	6%	7%	-25%
O=Cc1cnc(N2CCCCC2)s1	6%	13%	-5%	1%	11µM*
Cc1ccc(C2(c3ccccc3)NC(=O)N(CC(=O)NCc3ccccc3)C2=O)cc1C (configuration not stated)	-33%	0%	-17%	6.3µM*	-40%
CSc1nn(Cc2ccc(Br)cc2)c(N(C(C)=O)C(C)=O)c1S(=O)(=O)c1ccccc1	-30%	-5%	-15%	u	x
Cc1nc(-c2ccc(S(=O)(=O)N(Cc3ccccc3)C(C)C)cc2)co1	11%	-2%	0%	u	x
Cc1cc(C)cc(NC(=O)NCc2c(-c3ccccc3)noc2C)c1	-10%	10%	-6%	4%	-23%
COC(=O)c1ccc(NC(=O)c2c(NCc3ccc(C)o3)sc3c2CCCC3)cc1	x	x	-28%	u	x
COc1cc(NC(=O)c2c(OC)cccc2OC)ccc1NC(=O)c1cc2ccccc2o1	11µM*	3%	-13%	-1%	0%
CC(C)(C)c1ccc(OCC(=O)NNC(=O)C2CCCO2)cc1 (configuration not stated)	-8%	3%	0%	-13%	1%
COc1ccc(C)cc1S(=O)(=O)NCC(c1cccnc1)N1CCc2ccccc2C1 (configuration not stated)	-26%	10%	-12%	u	u
O=C(Cc1ccc(OCCC2CCCCC2)cc1)NO	3%	x	x	x	x
CCOC(=O)c1[nH]c(C)c(CCC(=O)NCc2ccc(C)cc2)c1C	x	x	2%	-3%	x
O=C(Nc1ccc(C(=O)N2CCOCC2)cc1)Nc1cccc(Cl)c1	11µM*	6%	-19%	u	3%
Cc1ccc(NC(=O)C2C3CC4OC(=O)C2C4C3)cc1Cl (configuration not stated)	-1%	10%	8%	-5%	10%
O=C(Nc1nc(-c2ccc(Cl)cc2Cl)cs1)c1ccc(OCC2CCCO2)cc1 (configuration not stated)	-33%	5%	-1%	7.1µM*	-13%
CCc1ccccc1S(=O)(=O)Cc1ccc(C(=O)NCCc2ccc(C)cc2)o1	x	x	-18%	u	x
Clc1ccc(-c2cc(CSc3ccccc3)on2)cc1	3.5µM*	11%	19%	-8%	11%
CN(C)CCCCCCCCCCC(=O)/C=N/O	1%	4%	-6%	10µM*	-17%
CCCCOc1ccc(C(=O)N=c2sccn2C)cc1OC	4µM*	11%	1%	96%	8%
